In PubChem BioAssay (NCI) one finds growth inhibition data, which are given here for 22 molecules.

This is part of a sample that, as a whole, favours compounds with a hit. Of some 79,000 tested, about 15% had one in any assay. Unmarked numbers belong to inactive results. Calls of active or inactive are those of the source. Rule as the data show it: active = growth inhibition above about 70%; inactive = the rest.

Experiment [1] in a line: NCI Yeast Anticancer Drug Screen. Data for the rad50 strain (AID 155).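 Also: 0% = growth of vehicle-only cultures of the same strain.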 To be noted: S. cerevisiae rad50 strain growth inhibition; at 50.0 µM; active compounds read high. In outline: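 Inhibition values express reduced yeast growth in compound-treated cultures relative to vehicle-treated controls.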
Experiment [2] is described as follows: NCI Yeast Anticancer Drug Screen. Data for the mec2-1 strain (AID 157). Particulars: S. cerevisiae mec2-1 strain, at 50.0 µM, active compounds read high. Put shortly:
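Strain: mec2-1 (DNA repair/cell cycle alteration). Compound exposure, then growth measured; inhibition expressed relative to vehicle.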

A short description of experiment [3]: NCI Yeast Anticancer Drug Screen. Data for the sgs1 mgt1 strain (AID 161).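 Also: 0% = growth of cultures given vehicle only.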 Particulars: S. cerevisiae sgs1 mgt1 strain, at 50.0 µM, active compounds read high. In outline: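 Inhibition of yeast growth, normalised to vehicle-treated controls, is reported for a strain bearing genetic alterations in DNA damage repair.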
A short description of experiment [4]: NCI Yeast Anticancer Drug Screen. Data for the cln2 rad14 strain (AID 165).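 Also: 0% = growth equal to vehicle treated cultures.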 To be noted: S. cerevisiae cln2 rad14 strain, at 50.0 µM, active compounds read high. In outline: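 Compounds are applied to the cln2 rad14 yeast strain, and growth is then compared with that of vehicle-treated cultures to give inhibition.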
The nature of experiment [5]: NCI Yeast Anticancer Drug Screen. Data for the bub3 strain (AID 167). To be noted: S. cerevisiae bub3 mutant strain, at 50.0 µM, active compounds read high. In outline:
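Steps: expose the mutant yeast strain to compound; grow alongside vehicle-treated cultures; measure growth; express inhibition against the vehicle cultures.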

A short description of experiment [6]: NCI Yeast Anticancer Drug Screen. Data for the mlh1 rad18 strain (AID 175). Particulars: S. cerevisiae mlh1 rad18 strain growth inhibition; at 50.0 µM; active compounds read high. In outline:
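Read-out is yeast growth inhibition, calculated against vehicle-only controls. The compound was applied to a strain engineered with DNA damage repair alterations.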

As to `CC(=O)NNC(=S)N/C=C/c1c(C)ccc([N+](=O)[O-])c1[N+](=O)[O-]`, the growth inhibition in experiment [1] is -24.5%; in experiment [2], -35%; in experiment [3], -28.4%; in experiment [4], -31.9%; in experiment [5], -36%; in experiment [6] it was -2.8%.

Turning to `CC(CC(CCC(=O)O)(c1ccccc1)c1ccccc1)N(C)C` (configuration not stated), the growth inhibition in experiment [1] was 19.6%; in experiment [2], -4.7%; in experiment [3] it was 9.45%; in experiment [4], -0.1%; in experiment [5] it was 7.95%; in experiment [6], 13.4%.

Consider `O=C(NC1CCCCC1)c1ccc(Cl)cc1`, for which the growth inhibition was 4.55% in experiment [1]; -6.7% in experiment [2]; -20.1% in experiment [3]; 12.7% in experiment [4]; -17.6% in experiment [5]; -1.85% in experiment [6].

`CC(=O)OCC1CCC(COC(C)=O)CC1` (configuration not stated): the growth inhibition in experiment [1] was 9.75%; in experiment [2], -30.6%; in experiment [3], -10.4%; in experiment [4], -5.95%; in experiment [5] it was 19.7%; in experiment [6], -3.9%.

For the molecule `COc1cc(C(=O)O)c(O)c(C(C)(C)C)c1`, the growth inhibition in experiment [1] was 19.4%; in experiment [2] it was 4.25%; in experiment [3] it was 17.9%; in experiment [4], -2.45%; in experiment [5], 5.4%; in experiment [6], 8.5%.

Consider `CC(C)C1CCC(C)C(O)C1` (configuration not stated), for which the growth inhibition in experiment [1] is 26.7%; in experiment [2], 6.35%; in experiment [3] it was 8.55%; in experiment [4], 8.9%; in experiment [5] it was -0.55%; in experiment [6], 12.8%.

`C=CCc1cc(OC)c(OC)c(OC)c1`: the growth inhibition in experiment [1] was 7.8%; in experiment [2], -4.2%; in experiment [3], -16.3%; in experiment [4], -6.6%; in experiment [5] it was -9.7%; in experiment [6] it was -4%.

Regarding `O=S(Cc1ccccc1)/C(=C/NC(=S)Nc1ccccc1)c1ccccc1` (configuration not stated), the growth inhibition was -26.7% in experiment [1]; -25.1% in experiment [2]; -40.1% in experiment [3]; -0.95% in experiment [4]; -16.9% in experiment [5]; -7.15% in experiment [6].

Turning to `NNC(=O)c1ccccc1N`, the growth inhibition in experiment [1] is -1.8%; in experiment [2], 4.35%; in experiment [3], 27.1%; in experiment [4], -11.2%; in experiment [5], -2%; in experiment [6] it was -1.55%.

Take `COc1cc(C(=O)NC(=S)NCc2ccncc2)cc(OC)c1OC`: the growth inhibition in experiment [1] was 9.6%; in experiment [2], 4.75%; in experiment [3], -4.65%; in experiment [4] it was -11.2%; in experiment [5], 34.2%; in experiment [6], 19.7%.

Take `CCOC(=O)CO`: the growth inhibition is 26% in experiment [1]; 6.85% in experiment [2]; -13.4% in experiment [3]; 0.3% in experiment [4]; 17.2% in experiment [5]; 18.9% in experiment [6].

For `O=c1[nH]c(=O)c2cc(Cl)cc(Cl)c2[nH]1`, the growth inhibition in experiment [1] is -2.05%; in experiment [2] it was -15.3%; in experiment [3] it was -1.4%; in experiment [4], 14%; in experiment [5], 9.25%; in experiment [6], 7.3%.

As to `C=C(C)COc1ccc(C(C)(C)C)cc1`, the growth inhibition in experiment [1] is 18.1%; in experiment [2] it was 16.7%; in experiment [3] it was 11.1%; in experiment [4], 8.1%; in experiment [5], 17.6%; in experiment [6], 12%.

Take `NC(CO)(CO)c1ccccc1`: the growth inhibition is 34.4% in experiment [1]; 13.1% in experiment [2]; 10.5% in experiment [3]; 20% in experiment [4]; 17.5% in experiment [5]; 29.9% in experiment [6].

Consider `CCOC(=O)c1ccc(C(C)(C)C)cc1`, for which the growth inhibition in experiment [1] is 20.4%; in experiment [2], -6.65%; in experiment [3] it was 2.5%; in experiment [4], -45.5%; in experiment [5], 0.4%; in experiment [6], 6.5%.

For `O=C(O)c1ccc(OCc2ccccc2)cc1`, the growth inhibition in experiment [1] was 12.6%; in experiment [2], 11.2%; in experiment [3], 38%; in experiment [4] it was -1.85%; in experiment [5], -28.1%; in experiment [6] it was 19.9%.

`CN=S(=O)(OCCCCCOS(=O)(=NC)c1ccc(C)cc1)c1ccc(C)cc1` (configuration not stated): the growth inhibition in experiment [1] was 3.75%; in experiment [2], -33.8%; in experiment [3], -22.9%; in experiment [4] it was -43.4%; in experiment [5] it was -41.3%; in experiment [6], -34.9%.

Turning to `Oc1ccc(N=Cc2ccc(OCc3ccccc3)cc2)cc1`, the growth inhibition in experiment [1] was 2.5%; in experiment [2], -29.9%; in experiment [3] it was 15.2%; in experiment [4], 0.25%; in experiment [5], 2.55%; in experiment [6], -4.1%.

Take `Oc1ccc2ccccc2c1CN1CCOCC1`: the growth inhibition is 26.9% in experiment [1]; 5.4% in experiment [2]; 32.9% in experiment [3]; 27.9% in experiment [4]; 15.1% in experiment [5]; 19% in experiment [6].

Consider `C=CC(=O)OC1CCC(C(C)(C)CC)CC1` (configuration not stated), for which the growth inhibition was 39.9% in experiment [1]; 14.1% in experiment [2]; -12.9% in experiment [3]; -22.7% in experiment [4]; -8.15% in experiment [5]; -18.5% in experiment [6].

In the case of `CC(=O)OCC1OC(n2cnc3c(=S)nc(N)[nH]c32)C(OC(C)=O)C1OC(C)=O` (configuration not stated), the growth inhibition in experiment [1] was 73% (active); in experiment [2], 42%; in experiment [3], 48.5%; in experiment [4], -12.4%; in experiment [5] it was 11.1%; in experiment [6], 24.6%.

As for `CC(=O)C[n+]1ccc(C)cc1Sc1ccccc1C`, the growth inhibition in experiment [1] is 8.4%; in experiment [2], -18.1%; in experiment [3] it was 6.85%; in experiment [4], 4.4%; in experiment [5], -3.35%; in experiment [6], 33.8%.
